# Measured values as given in the supplement of paper PMC11417369.
# The full ranking holds about 25,000 sequences; the median of “ln(normalized median fluorescence intensity)” is about 9.3, and the highest 2% start at about 10. The full list was thinned out, with the highest values kept by preference.
# Test system: PF3D7_0420300 AP2 domain 1 (GST-tagged)
# Assay: gcPBM binding intensity (ln(normalized median fluorescence intensity)); higher = stronger DNA binding
# Outline: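 GST-tagged P. falciparum DNA-binding domains produced in E. coli were incubated for 1 h on an Agilent 4 × 180k array of primer-extended double-stranded 36-bp intergenic genomic probes with negative controls. Binding intensity is the highest Masliner-normalised natural-log median intensity across replicate spots of either probe orientation, with bound protein detected by Alexa488 anti-GST antibody at 488 nm.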
row,Sequence,gcPBM binding intensity (ln)
1,TCTTATAAACTCTGCACACATAATATATTAAATGAG [CACACA_site1936],9.31
2,AAATTTGGCAGACACACACACACACGCACACGCACA [CACACA_site6423],10.3
3,TATATATAGAAACACACACACATATATATATATATA [CACACA_site773],9.74
4,GTACACATATATATATATATATATATATATATATAT [CACACA_negctrl_site800],9.25
5,CCAACATGCCCACGCACACACAAAAAAAGCATGCAT [CACACA_site4217],9.58
6,TATGTGAATATAATCACACACAATACGGAAACCCAC [CACACA_site2725],9.77
7,GTTTGGTGGTGTTTTGGTACGTACGGGGGGGTATGT [XGTACX_site1983],10.9
8,TATGTATAATTATTTTGTACTTATTAAATTTTTTTT [XGTACX_site5413],9.18
9,TATTTATTAAGACACACACACACACGCACAAAATAA [CACACA_site6254],10.2
10,AAAAGAATTACTTTCACACATATATATCTGTAAATA [CACACA_site5798],9.15
11,TCTCATAGGAAACACACACACACACCCACATATATA [CACACA_site1738],10.2
12,ATATATATATATATATGTACACATATATATACTCAC [XGTACX_site8043],9.37
13,AAAAATAAAGGATATACACACTAATTATATATATAT [CACACA_site5550],9.51
14,AATATATACATACATACATGCACATATATATATATA [TGCATGCA_site393],9.36
15,TAAATACAGACATACACACATACACCCACATATATA [CACACA_site547],9.95
16,TATATACATATATACACACACATATATATATATATA [CACACA_site2805],9.6
17,TAAAAAAGAAAATATATACACACCAAAAAAAAAAAA [CACACA_site3146],9.66
18,CATACAGATGGACACACACACACACCCACAGACAAA [CACACA_site4431],10.1
19,AATATATATATATATACACACACACCGATATATATA [CACACA_site8158],10.1
20,CTCTTGTCATTTTGCACACACACATGGATAGGTTAT [CACACA_site5655],10.2
21,TATATACATAAACACACACACACATATATATATATA [CACACA_site8707],10.1
22,TATATACACGCACATACACACAAATAAAAAAACACC [CACACA_site7578],9.93
23,AAAAAAAAAAAAAGTACACACATACATATAAATATA [CACACA_site8533],9.72

row,Sequence,gcPBM binding intensity (ln)
1,TATTTGGGTATTTTTACACACATTAAAATATATATA [CACACA_site5800],9.33
2,TTGTTAATAAAAATATTGGAAAGTTTATAAAATTTT [CACACA_negctrl_site1487],8.9
3,AGAAATATATCTATTTGTCCGTATATTCATATTTAT [XGTACX_site8427],9.4
4,CCCACTAAAAAACACACACACACACCCATATATATA [CACACA_site6140],10.2
5,GTTAATATACATAAACGTACAGAATTATTATGAGTT [XGTACX_site5185],9.13
6,TTTTACAAATATTACTGTACACATTTTCATATAATT [XGTACX_site17],9.49
7,TAATAACTACAAAAAAAAAAGAAAAATAGAAAAAGG [CACACA_negctrl_site1102],9.55
8,TACCTTTATTAATAAAGTACATTAATCTGTGTATAC [XGTACX_site8720],9.09
9,AGAAAAAACAAAAGAGAAATGAAAAAAAAAAAAAAA [XGTACX_negctrl_site482],8.87
10,TATATATATATATATACACACATATATACCTATATA [CACACA_site6085],9.31
11,ATTTATTTATATAATACACACAAATATCTTAATGAA [CACACA_site6064],9.39
12,ATAATACAATTTATAACACACACACTATAATACATA [CACACA_site8338],9.97
13,AAAAAAAAAAAACACACACACACATACAAAATATAT [CACACA_site1448],10.3
14,TACAGATACAGATACACACACACACCGAAATAAATA [CACACA_site4865],10.3
15,AAGATAAAATAATAAAGTACACATATAAATTGAAAA [XGTACX_site2113],9.42
16,CATACAGACGAACACACACACATATAAATATAAATA [CACACA_site6443],9.91
17,GGTGGTAAAAAACCTGCATGTCGAAATATTAAATAC [TGCATGCA_site33],9.25
18,ACAAAATAAAGACACACACACAAACACAAAAAAATA [CACACA_site7568],10.2
19,ATTTTTGTAAATACATGTACATATATATGCATATCC [XGTACX_site6353],9.49
20,CATACTGTTATAAAATGTACGCATATACACACACAT [XGTACX_site7256],9.89
21,TATTTTTTATGATTAACACACACACTAATAAAAAAA [CACACA_site9370],9.77
22,ATATAATGATGGAAAAGAAAAGAAATAAAAAAAAAA [CACACA_negctrl_site1170],9.21
